The values below come from PubChem BioAssay AID743327 (National Center for Advancing Translational Sciences (NCATS), 2014).

The structures appear in SMILES notation. Activity calls are given as the source filed them. Where a call stands in place of a potency, no number is given. The call rests on the fitted dose curve. *1 amine or outer side, *2 acyl side, *3 side chain or, on linkers, in order; H or OH if unused. Where a SMILES comes first, the peptide text is derived from it. Bridges are numbered along the chain shown (N, C = ends). Roman numbers before positions name the chains, in order. [ ]: non-standard residue; d: D form. Actinocin(9to1) = Cc1c2oc3c(C)ccc(C(=O)[*:1])c3nc-2c(C(=O)[*:2])c(N)c1=O; NMeV = CN[CH](C(=O)O)C(C)C; Sar = CNCC(=O)O

The nature of the experiment: qHTS profiling of Chloroquine Analogs as inhibitors of Plasmodium falciparum (HB3) proliferation. To be noted: P. falciparum HB3 proliferation; series mostly up to 28.7 µM. The text has this:
Plasmodium falciparum is a virulent malarial parasite that kills 1-2 million people worldwide each year. Transmitted by mosquitoes, the sporozoite form of the parasite enters the blood stream to infect hepatocytes, where they become merozoites that infect red blood cells (erythrocytes). Within erythrocytes, merozoites begin a […] cycle of growth and division, after which the parasite is released to infect new red blood cells. Gametocytes, which form within erythrocytes as well, circulate in the bloodstream and are ingested by the mosquito, thereby completing the life cycle. To profile malarial isolates for differential chemical responses and to identify inhibitors of malarial growth, an assay that measures P. falciparum growth and replication within erythrocytes was employed. This assay uses a DNA binding fluorescent dye (SYBR Green) to detect parasite DNA following cell lysis. Because mature erythrocytes lack DNA, only Plasmodium-derived DNA is detected.
The SYBR Green viability assay was adapted from a method described previously (Plouffe et al., 2008). For screening 3 ul culture medium was dispensed into 1536 well black clear bottom plates (Aurora Biotechnologies) using a Multidrop Combi (Thermo Fisher Scientific Inc.), 23 nL compounds in DMSO were added by a pin tool (Kalypsys), and 5 ul of erythrocytes infected with P. falciparum (0.3% parasitemia, 2.5% hematocrit final concentration) were added. The plates were incubated at 37 C in a humidified incubator in 5% CO2 for 72 h, and 2 ul lysis buffer (20 mM Tris HCl, 10 mM EDTA, 0.16% saponin, 1.6% triton X, 10X SYBR Green I supplied as 10,000X […] by Invitrogen) was added to each well. The plates were mixed for 25 sec with gentle shaking and incubated overnight at room temperature in the dark. The following morning, fluorescence intensity at 485(14) nm excitation and 535(25) nm emission wavelengths was measured on an EnVision (Perkin Elmer) plate reader. Plate reads were normalized relative to the control inhibitor (0.29 uM artemisinin) and vehicle (DMSO) wells present on each plate and then corrected by an algorithm using vehicle-only control plates at the beginning and end of the compound plate stack.
On the technique in general: Quantitative high-throughput screening tests each substance at several concentrations.
In the case of `CN(C)CCOC(c1ccccc1)c1ccccc1`, the Potency entry is “inactive”.

On to `CCCCN(CCCC)CC(O)c1cc(Cl)cc2c1-c1ccc(Cl)cc1C2=Cc1ccc(Cl)cc1` (stereo not given), for which the Potency result was “inactive”.

For the compound `C=CCON=C(C[C@H]1O[C@@H]2O[C@]3(C)CC[C@@H]4[C@H](C)CC[C@@H]([C@H]1C)[C@@]24OO3)[C@H]1O[C@@H]2O[C@]3(C)CC[C@H]4[C@H](C)CC[C@@H]([C@@H]1C)[C@@]24OO3`, the Potency entry was “inactive”.

On to `Cn1cncc1[C@@](N)(c1ccc(Cl)cc1)c1ccc2c(c1)c(-c1cccc(Cl)c1)cc(=O)n2C`, for which the Potency result was “inactive”.

For the compound `Cc1cccc(C)c1OCC(=O)N[C@@H](Cc1ccccc1)[C@@H](O)C[C@H](Cc1ccccc1)NC(=O)[C@H](C(C)C)N1CCCNC1=O`, the Potency entry was “inactive”.

As for `O=C(C[C@@H]1NCCC[C@@H]1O)Cn1cnc2ccccc2c1=O`, the Potency entry was “inactive”.

Consider `CC(=O)N(O)CCCP(=O)(O)O`, for which the Potency is 0.266 µM (active).

As for `O=C(Nc1ccc(Cl)cc1)Nc1ccc(Cl)c(Cl)c1`, the Potency was 2.11 µM (active).

As for `Cc1nc2c(C#N)cccc2n1-c1ccc(C(=O)NC2CC2)s1`, the Potency is 0.0237 µM (active).

With `O=C(O)c1cn(C2CC2)c2cc(N3CCNCC3)c(F)cc2c1=O`, the Potency result is “inactive”.

For `COCC(=O)O[C@]1(CCN(C)CCCc2nc3ccccc3[nH]2)CCc2cc(F)ccc2[C@@H]1C(C)C`, the Potency was 1.5 µM (active).

Consider `COc1cccc(CCc2ccccc2OCC(CN(C)C)OC(=O)CCC(=O)O)c1` (stereo not given), for which the Potency is 2.98 µM (active).

Regarding `C[C@@H]1[C@@H](CC(C[C@H]2O[C@@H]3O[C@]4(C)CC[C@@H]5[C@H](C)CC[C@@H]([C@H]2C)[C@@]35OO4)C(=O)NCc2ccc(F)cc2)O[C@@H]2O[C@]3(C)CC[C@H]4[C@H](C)CC[C@@H]1[C@@]24OO3` (stereo not given in full), the Potency result is “inactive”.

In the case of `C[C@@H]1CC[C@H]2[C@@H](C)C(=O)O[C@@H]3OC4(C)CC[C@@H]1C32OO4` (stereo not given in full), the Potency result is “inactive”.

Consider `COc1ncnc(NS(=O)(=O)c2ccc(N)cc2)c1OC`, for which the Potency is 1.5 µM (active).

Take `O=CN(O)CCCP(=O)(O)O`: the Potency was 0.473 µM (active).

With `CCCCN(CCCC)CCC(O)c1cc2c(Cl)cc(Cl)cc2c2cc(C(F)(F)F)ccc12` (stereo not given), the Potency is 0.0051 µM (active).

On to `CC1=CC(=O)c2ccccc2C1=O`, for which the Potency was 2.37 µM (active).

Consider `CN(C)CC/C=C1\c2ccccc2COc2ccccc21`, for which the Potency was 2.54 µM (active).

Turning to `CN1CC[C@H](CN2c3ccccc3Sc3ccccc32)C1`, the Potency is 10.6 µM (active).

In the case of `Clc1ccc(COC(Cn2ccnc2)c2ccc(Cl)cc2Cl)c(Cl)c1` (stereo not given), the Potency entry is “inactive”.

Take `CCOc1ccc(F)cc1C1(O)C(N)=Nc2ccc(Cl)cc21` (stereo not given): the Potency entry is “inactive”.

Consider `CC[C@@H](C)[C@H]1O[C@]2(CC[C@H]1C)C[C@@H]1C[C@@H](CC=C(C)[C@@H](O[C@H]3C[C@H](OC)[C@@H](O[C@H]4C[C@H](OC)[C@@H](O)[C@H](C)O4)[C@H](C)O3)[C@@H](C)C=CC=C3CO[C@@H]4[C@H](O)C(C)=C[C@@H](C(=O)O1)[C@]34O)O2`, for which the Potency result is “inactive”.

For `O[C@H](c1cc(C(F)(F)F)nc2c(C(F)(F)F)cccc12)[C@H]1CCCCN1`, the Potency result is “inactive”.

With `Cc1c2oc3c(C)ccc(C(=O)NC4C(=O)NC(C(C)C)C(=O)N5CCCC5C(=O)N(C)CC(=O)N(C)C(C(C)C)C(=O)OC4C)c3nc-2c(C(=O)NC2C(=O)NC(C(C)C)C(=O)N3CCCC3C(=O)N(C)CC(=O)N(C)C(C(C)C)C(=O)OC2C)c(N)c1=O` (stereo not given) (I: TVP[Sar][NMeV] / II: TVP[Sar][NMeV]; ester I:1-I:C, II:1-II:C; linker I:N-II:N via Actinocin(9to1); configuration not given here), the Potency result is “inactive”.

On to `CNCCCCOc1ccccc1Cc1ccccc1`, for which the Potency entry is “inactive”.

Take `CC[C@H]1OC(=O)[C@H](C)[C@@H](O[C@H]2C[C@@](C)(OC)[C@@H](O)[C@H](C)O2)[C@H](C)[C@@H](O[C@@H]2O[C@H](C)C[C@H](N(C)C)[C@@H]2O)[C@](C)(O)C[C@@H](C)CN(C)[C@H](C)[C@@H](O)[C@]1(C)O`: the Potency is 9.43 µM (active).

As for `CCN(CC)CCOCCOC(=O)C(CC)(CC)c1ccccc1`, the Potency result was “inactive”.

Consider `C=CC(C)=C[C@@]1(C)SC(=O)C(C)=C1O`, for which the Potency entry is “inactive”.

With `CCc1nc(N)nc(N)c1-c1ccc(Cl)cc1`, the Potency entry is “inactive”.

`CN(C)c1ccc2nc3ccc(=[N+](C)C)cc-3sc2c1`: the Potency was 0.0049 µM (active).

Regarding `CO[C@H]1O[C@@H]2O[C@@]3(C)CC[C@@H]4[C@@H](C)CC[C@@H]([C@H]1C)[C@@]24OO3`, the Potency entry was “inactive”.

Regarding `COC(=O)C1C2CC3c4[nH]c5cc(OC)ccc5c4CCN3CC2CC(OC(=O)c2cc(OC)c(OC)c(OC)c2)C1OC` (stereo not given), the Potency entry was “inactive”.

For the compound `C[C@H](N)CN1CCc2ccc(Br)cc21`, the Potency was 1.5 µM (active).

On to `CCc1ccc(OCc2ccccc2C(=O)Nc2ccc3nc(C)cc(N)c3c2)cc1`, for which the Potency is 1.19 µM (active).

As to `CNC(=O)c1cc(Oc2ccc(NC(=O)Nc3ccc(Cl)c(C(F)(F)F)c3)cc2)ccn1`, the Potency is 4.21 µM (active).

Regarding `C=Cc1c(C)c2cc3nc(cc4[nH]c(cc5nc(cc1[nH]2)C(C)=C5CCC(=O)OC)c(CCC(=O)O)c4C)[C@@]1(C)C3=CC=C(C(=O)OC)[C@H]1C(=O)OC`, the Potency entry is “inactive”.

In the case of `C[C@H]1c2cccc(O)c2C(O)=C2C(=O)[C@]3(O)C(O)=C(C(N)=O)C(=O)[C@@H](N(C)C)[C@@H]3[C@@H](O)[C@@H]21`, the Potency is 8.41 µM (active).

With `COc1cc(NC(C)CCCN)c2ncccc2c1` (stereo not given), the Potency was 0.804 µM (active).

For `CC(CNC1CCCCC1)OC(=O)c1ccccc1` (stereo not given), the Potency result is “inactive”.
